Experimental findings from PubChem BioAssay (NCI) are described below.

The test system of the assay is HL-60(TB) leukemia. In words: NCI-60 one-dose screen, 48 h (100 = growth as untreated, 0 = no growth, -100 = all killed). To be noted: 10 µM unless noted.

“And” between values parts separate entries of the source, which are not always exact repeats. Identical values can stand only once. About 83,000 compounds went through this panel and 20% of them were active in at least one assay; those are over-represented in the sample as a whole.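 Growth was measured after 48 h exposure to one concentration of compound in 96-well plates. Values under 10 count as active.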 The source made the active and inactive calls.

Regarding `COc1cc([C@@H]2c3cc4c(cc3[C@H](O)[C@H]3COC(=O)[C@@H]23)OCO4)cc(OC)c1OC`, the growth is -34.9% (active) and -61% (active).

For the compound `CN(C)C(=N)N=C(N)N`, the growth is 98.3% (inactive) and 145% (inactive).

Take `Cc1c(-c2noc(-c3ccc([N+](=O)[O-])cc3)n2)no[n+]1[O-]`: the growth is 102% (inactive).

For the compound `COc1cc(CNC(=O)CCCC/C=C/C(C)C)ccc1OCc1nnc(Nc2ccc([N+](=O)[O-])cc2)o1`, the growth is 101% (inactive).

Consider `COc1cnc2c(c1)C(=O)c1c-2n(CCCN2CCCC2)c(=O)c2cc([N+](=O)[O-])ccc12`, for which the growth is -24.9% (active).

Regarding `CCCC(=O)Oc1ccc(/C(=C(\C)c2ccccc2)c2ccc(OCCN(CC)CC)cc2)cc1`, the growth was 39.2% (inactive).

Consider `Cc1cc(CCNC=O)c(C)c2c1sc1ccccc12`, for which the growth is 91.9% (inactive).

Regarding `COc1cc(NC(=O)COc2ccccc2)c(C(N)=O)cc1OC`, the growth was -11.7% (active).

In the case of `COC(=O)Nc1nc2ccc(C(=O)c3ccccc3N(C)C3COC3)cc2[nH]1`, the growth is 15.6% (inactive).

On to `CC(C)(C)c1cc(C(=O)Nc2ccc(C(=O)NCCN)cc2)cc(C(C)(C)C)c1`, for which the growth was -68.4% (active).

As to `Nc1c(N)c2ccccc2c2ccccc12`, the growth is 104% (inactive).

For the compound `Nc1ncnc2c1ccn2-c1cccc(NC(=O)c2cccc(C(F)(F)F)c2)c1`, the growth was 104% (inactive).

Turning to `COc1ccccc1C(C)=O`, the growth is 105% (inactive) and 102% (inactive).

Take `O=S(=O)(NCCNc1cc(-c2c(-c3cccc(O)c3)nc3sccn23)ccn1)c1ccc(C(F)(F)F)cc1`: the growth was 15.7% (inactive).

For the compound `O=C(O)[C@@H]1c2ccccc2-c2ccccc2[C@H]1C(=O)O`, the growth is 91.3% (inactive).

Turning to `CC(=O)N1N=C(c2ccc(C(F)(F)F)c(F)c2)CC1c1[nH]c(C)c(C(=O)NCC(F)(F)F)c1C` (stereo not given), the growth was 111% (inactive).

As for `COC[C@@H](C)n1c(C2CCOCC2)nc2c1C1C=C(OC)C(c3c(C)noc3C)=CC1N=C2` (stereo not given in full), the growth is 11.8% (inactive).

Turning to `C#COc1cccc(Nc2ncnc3ncc(NC(=O)CCl)cc23)c1`, the growth was -1.51% [6.25 µM] (active).

Turning to `CC1(C)C2CC1C1(/C=N\Nc3ccccc3)C(C2)C(C#N)(C#N)C1(C#N)C#N` (stereo not given), the growth was 89.9% (inactive).

Regarding `Cc1ccc(/C=C2\Oc3cc(OCC(=O)c4ccc(Cl)cc4)ccc3C2=O)cc1`, the growth is 50.7% (inactive).

As to `O=C(Cn1c(C(=O)c2ccccc2)nc2ccccc21)c1ccc(F)cc1`, the growth is 17.4% (inactive).

Regarding `NC(=O)C1CC2C=CC1C2` (stereo not given), the growth is 108% (inactive) and 106% (inactive).

Turning to `O=C(O)/C=C/C=C/c1ccccc1`, the growth is 106% (inactive) and 112% (inactive).

With `O=C(OCCBr)c1ccc(Cl)c([N+](=O)[O-])c1`, the growth was 81.7% (inactive).

In the case of `CCOC(=O)/C=C1/SC(=Nc2ccc(C#N)cc2)N(Cc2ccco2)C1=O`, the growth is -26.6% (active).

With `N#C/C(=C\c1ccc(Br)cc1)n1nnc2ccc(F)cc21`, the growth was -23.2% (active).

`O=C(O)C1C2CCC1C(O)C2` (stereo not given): the growth is 94.6% (inactive) and 96% (inactive).

Consider `COc1c(B(O)O)cccc1-c1nc2c(F)cc3[nH]ncc3c2c2c1CCCC2`, for which the growth was -28.3% (active).

In the case of `Nc1nc(N)nc(NCc2ccccc2)n1`, the growth is 98.6% (inactive).

As to `c1ccc(NCc2ccc3c(c2)OCO3)cc1`, the growth is 94.6% (inactive) and 96.1% (inactive).

Take `N#C/C(=C\c1ccc([N+](=O)[O-])s1)c1nc2cc(Cl)ccc2s1`: the growth was 44.8% (inactive).

Take `C=C1C(=O)O[C@H]2[C@H]1CC/C(C(=O)NCCOCCOCC(=O)Nc1ccc(OC)c(C(N)=O)c1O)=C\CC[C@@]1(C)O[C@@H]21`: the growth is 81.3% (inactive).

On to `O=C(CSc1nnc(-c2ccc(NC(=O)c3cccnc3)cc2)o1)N[C@@H](Cc1ccc(O)cc1)C(=O)O`, for which the growth was 99.4% (inactive).

With `CCN(CCNS(C)(=O)=O)c1ccc(N)c(C)c1`, the growth was 11.5% (inactive) and 77.3% (inactive).

`CC(C)(C)c1ccc(OP(=S)(N/N=C/c2ccccc2O)Oc2ccc(C(C)(C)C)cc2)cc1`: the growth is 77.8% (inactive).

For the compound `O=[N+]([O-])c1ccc(Oc2ccccc2)cc1`, the growth was 96.8% (inactive) and 79.2% (inactive).

On to `N=C(N)c1ccc(-c2ccc(-c3ccc(F)cc3)o2)o1`, for which the growth was -44.2% (active).

Take `CCCCCCCCCCCCCCCCCCOc1ccccc1CC(=O)OCC[N+]1(C)CCCC1`: the growth was 22.9% (inactive).

`CS(=O)(=O)c1ccc(-c2cc(-c3nnc(SCC(=O)Nc4ccc(C(=O)/C=C/c5ccc(Cl)cc5)cc4)n3-c3ccccc3)c3ccccc3n2)cc1`: the growth was 98.9% (inactive).

Take `COc1ccc(NC2=NC(C)(CO)CS2)cc1` (stereo not given): the growth is 91.1% (inactive).

Take `CCCCCCc1cc2cc(-c3csc(/C=C/c4ccccc4)n3)c(=O)oc2cc1O`: the growth was -46.8% (active).

For `Cn1c(SSc2ccc(-c3cccnc3)n2C)ccc1-c1cccnc1`, the growth is 62.8% (inactive) and -32.2% (active).

In the case of `Cn1cc(-c2csc(-c3cn(C(=O)OC(C)(C)C)c4ccc(Br)cc34)n2)c2ccnc(Cl)c21`, the growth was 115% (inactive).

As to `Cc1nc(NC(=O)NC2CCCCC2)sc1C(=O)NN`, the growth was 172% (inactive).

As to `CC1(C)C2CC1C1(/C=N/NC(N)=S)C(C2)C(C#N)(C#N)C1(C#N)C#N` (stereo not given), the growth was 13.5% (inactive).

On to `COCCn1c(Nc2ccc(C(=O)NO)cc2)nc2ccccc21`, for which the growth is 11.9% (inactive).

Take `CC(=O)Nc1ccc(/C=C/C(=O)c2ccccc2)cc1`: the growth is 79% (inactive).

Take `C[N+]1(CCCCC[N+]2(C)CCCC2)CCCC1`: the growth is 110% (inactive).

As to `Cn1nccc1Nc1nccc(-c2ccn([C@H](CO)c3ccc(Cl)c(F)c3)c(=O)c2)n1`, the growth is 57.1% (inactive).

Consider `Oc1ccc(CCn2c(O)c(/C=C3\CN=c4ccccc4=N3)sc2=S)cc1`, for which the growth was 19.5% (inactive).

For `CC(C)N1CCN(Cc2ccc3c(NNC(=O)c4ccccc4)nc4cc(F)ccc4n23)CC1`, the growth was 8.42% (active).

`Brc1ccc2c(c1)CN(C1CCCCC1)CO2`: the growth was 106% (inactive).

Regarding `COC(C(=O)[C@@H](O)[C@@H](C)O)[C@@H]1Cc2cc3cc(O[C@H]4C[C@@H](O[C@H]5C[C@@H](O)[C@H](O)C(C)O5)[C@H](O)C(C)O4)cc(O)c3c(O)c2C(=O)[C@H]1O[C@H]1C[C@@H](O[C@H]2C[C@@H](O[C@H]3C[C@@H](OC)[C@H](O)C(C)O3)[C@@H](O)C(C)O2)[C@H](O)C(C)O1` (stereo not given in full), the growth was 81.5% (inactive).

As for `CCN1C(=O)/C(=C/N2N=C(c3ccc(Cl)cc3)CC2c2ccc(OC)cc2)SC1=S` (stereo not given), the growth is 67.1% (inactive).

On to `O=S(=O)(Nc1ccc(NS(=O)(=O)c2ccccc2)c(Cl)c1)c1ccccc1`, for which the growth was 78.4% (inactive).

With `FC(F)(F)c1ccc(-c2cn3nc(-c4c[nH]c5ccc(Br)cc45)sc3n2)cc1`, the growth was 96.9% (inactive).

`COc1ccc2c(c1)C1(C(=O)N2)C(C#N)=C(c2ccccc2)Nc2c1c(-c1ccccc1)nn2-c1ccccc1` (stereo not given): the growth is 3.96% (active).

As for `Cc1ccc(/C=N/NC(N)=S)s1`, the growth is 101% (inactive).

As to `O=C1NC(c2ccc(Cl)c(Cl)c2)=C/C1=C\c1ccccc1`, the growth was 94.1% (inactive).

Take `C=C1C(=O)O[C@H]2[C@H]1CC/C(COC(=O)NCc1cc3ccccc3[nH]1)=C\CC[C@@]1(C)O[C@@H]21`: the growth was -51.4% (active).

As for `Cc1cc(/C=C\c2ccc3ccccc3[n+]2C)c(O)c2ncccc12`, the growth is -22.4% (active).

As for `COc1cccc2cc(-c3nc(C4CCC(C(=O)O)CC4)n4ncnc(N)c34)[nH]c12` (stereo not given), the growth was 33.3% (inactive).

For `CC(=O)N1N=C(c2ccc(Nc3nc(Nc4ccccc4)nc(Nc4ccccc4)n3)cc2)CC1c1cccc([N+](=O)[O-])c1` (stereo not given), the growth is 94.8% (inactive).

With `COc1ccc(C(=O)/C=C/c2cc3ccccc3[nH]c2=O)cc1`, the growth is 33.7% (inactive).

For the compound `O=C(N/N=C/c1ccc(F)cc1)c1ccc(C(F)(F)F)nc1Nc1cccc(C(F)(F)F)c1`, the growth is -37.2% (active).

Regarding `Cc1ccc(-c2nc(N3CCNCC3)c3oc(-c4ccccc4)nc3n2)cc1`, the growth was -66.6% (active).

Turning to `N#CC1=C(c2ccc(Br)cc2)NC(SCC(=O)c2ccc(Br)cc2)NC1=O` (stereo not given), the growth was 96% (inactive).

As for `O=C(OCc1ccc2c(Cl)cc(Cl)c(O)c2n1)n1cncn1`, the growth is 17.7% (inactive).

Consider `Cc1cc(Cl)ccc1Nc1nc(C(F)(F)F)ccc1C(=O)NCC(=O)N/N=C/c1c(Cl)cccc1Cl`, for which the growth was 48.7% (inactive).

With `COc1cc(C2CC(c3ccc(Nc4nc(NCCO)nc(N5CCOCC5)n4)cc3)=NN2c2cc(Cl)cc(Cl)c2)cc(OC)c1OC` (stereo not given), the growth was 44.9% (inactive).

Turning to `Cc1c2c(cn1Cc1ccccc1)CCc1cn[nH]c1-2`, the growth is 90.6% (inactive).

For the compound `C=C(C)[C@@H]1CC[C@]2(C(=O)OC)CC[C@]3(C)[C@H](CC[C@@H]4[C@@]5(C)C/C(=C/NC(N)=S)C(=O)C(C)(C)[C@@H]5CC[C@]43C)[C@@H]12`, the growth is 95% (inactive).

As for `C=C(C)[C@@H]1CC[C@]2(C)[C@H](CC=C3[C@@H]4[C@H](C)[C@@H](C)CC[C@]4(CO)CC[C@]32C)[C@@]1(C)CCCN`, the growth was -45.2% (active).

Turning to `O=C(/C=C/C=C/c1ccc2c(c1)OCO2)N1CCCCC1`, the growth was 100% (inactive) and 93.4% (inactive).

For `COc1ccc2oc3c(C)c4c(c(C)c3c2c1)C(=O)N(Cc1ccccc1)C4=O`, the growth is 96.2% (inactive).

Consider `COc1cc2nc(Cl)nc(Nc3cccc(C(=O)/C=C/c4ccc(Br)cc4)c3)c2cc1OC`, for which the growth is 77.8% (inactive).

Take `O=C(c1ccc(-c2nc(CSc3nc4ccccc4s3)no2)cc1)N1CCSCC1`: the growth was 27% (inactive).

With `Ic1ccc2[nH]cc(SSc3c[nH]c4ccc(I)cc34)c2c1`, the growth was -21.7% (active).

For the compound `Cc1[nH]c2ncnc(Oc3ccc(NC(=O)Nc4ccc(Cl)c(C(F)(F)F)c4)cc3)c2c1C`, the growth was 65.6% (inactive).

Regarding `Oc1c(CN2CCCCC2)ccc2cccnc12`, the growth was 58.3% (inactive) and 18.2% (inactive).
